PubChem BioAssay AID430 (Sanford-Burnham Center for Chemical Genomics, 2006)
The whole screen tested about 63,000 compounds, of which about 1,100 (1.7%) were called active. The entries come from a sample that favours actives as a whole. Potency and affinity values are given separately. A number with no mark means an inactive call. Cut-off read from the data, not from the text of the source: active = cytotoxicity above about 50%; inactive = the rest.

assay: cytotoxicity in HPDE-C7 cells, cell-based, fluorescence, HTS (AID 430); conditions: HPDE-C7 pancreatic duct cells viability, at 10 µM, hits give high values;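 note: cells exposed to compound for 48 hours before viability readout; 0% = vehicle and 100% = reference cytotoxic drug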

| Compound | cytotoxicity |
| --- | --- |
| COCCn1c(N)c(S(=O)(=O)c2cccs2)c2nc3ccccc3nc21 | 5% |
| CCn1c2ccccc2c2cc(C3C(C#N)=C(C)NC(C)=C3C#N)ccc21 | -2.6% |
| Cc1nc(NC(=O)c2ccccc2)sc1-c1csc(NCc2ccco2)n1 | 63.4% (active) |
| CCOC(=O)c1sc(NC(=O)CSc2nc3c(cc2C#N)CCCCCC3)c(C#N)c1C | 79.6% (active) |
| Cn1c(=O)[nH]c(=O)c2c1nc(N1CCOCC1)n2CC(O)COc1ccccc1 (centres undefined) | -10.9% |
| Cc1ccc(S(=O)(=O)n2nc(OC(=O)c3c(-c4ccccc4Cl)noc3C)cc2N)cc1 | 79.3% (active) |
| COc1ccccc1C1C=C(c2ccccc2)Nc2nnnn21 (centres undefined) | 29.6% |
| Clc1ccc(OCc2nc(-c3ccccn3)n[nH]2)cc1 | 42.3% |
| Cc1ccc(-n2ncc(C(=O)N3CCc4ccccc4C3)c2NC(=O)c2ccco2)cc1C | 71.2% (active) |
| N#CCSc1nc2cc(C(=O)N3CCCC3)ccc2c(=O)n1Cc1ccccc1 | -0.6% |
| Cc1nc(Sc2nnnn2C)c2c3c(sc2n1)CCC3 | 76.2% (active) |
| Cc1cccc(OCCCC(=O)Nc2ccc3c(c2)OCO3)c1 | 34% |
| CCCCCSc1nc(N2CCOCC2)c2c(c1C#N)CC(C)(C)OC2 | 1.7% |
| CCOC(=O)N1CCN(C(=O)CSc2nnc(-c3cccc(OC)c3)o2)CC1 | -7.7% |
| Cc1ccc2nc3ccc(N4CCCC4)nn3c(=O)c2c1 | 4.6% |
| O=C(NCc1ccco1)c1sc(=S)n2c1[nH]c(=O)c1ccccc12 | 82.7% (active) |
| c1ccc(Cn2nnc3c(N4CCN(Cc5ccc6c(c5)OCO6)CC4)ncnc32)cc1 | 11.9% |
| CCCCOC(=O)Cn1c(=O)c2c(nc(Br)n2Cc2ccccc2)n(C)c1=O | -12.6% |
| O=C(Nc1cc(=O)c2ccccc2o1)N1CCOCC1 | 11.2% |
| CCOC(=O)c1cccc(NC(=O)CSc2nnc(-c3cccnc3)n2CC)c1 | -5.8% |
| CC(Sc1nnc(Cn2c(=O)sc3ccccc32)n1C)c1ccccc1 (centres undefined) | -13.8% |
| CCOC(=O)N1CCN(C(=O)c2cn(C)c(=O)c3c2c2ccccc2n3C)CC1 | -11.5% |
| O=C(CSc1nnc(Cc2cc(=O)[nH]c(=O)[nH]2)n1-c1ccccc1)N1CCCC1 | -9.2% |
| CC1(C)CC(=O)C2=C(C1)NC(SCC(=O)Nc1ccccc1)=C(C#N)C2c1ccco1 (centres undefined) | -16.1% |
| COC(=O)Nc1nc2ccc(C(=O)c3ccccc3)cc2[nH]1 | 69.2% (active) |

| Compound | cytotoxicity |
| --- | --- |
| COc1ccc(N(CC(=O)N2CCc3ccccc3C2)S(=O)(=O)c2c(C)[nH]c(=O)[nH]c2=O)cc1 | -21.6% |
| CC1(C)Cc2c(sc3c2c(=N)n(Cc2ccco2)c(=O)n3Cc2ccc(F)cc2)CO1 | 5.6% |
| CCOCCCn1c(=S)[nH]c2cc(C(=O)N3CCC(C(N)=O)CC3)ccc2c1=O | 0.3% |
| Cc1cc(NC(=O)COC(=O)c2cccc(S(=O)(=O)N3CCOCC3)c2)no1 | -14.7% |
| CCN(CC)c1ccc2c(C)c(-c3ccc(N)cc3)c(=O)oc2c1 | 11% |
| COCCSc1ccccc1C(=O)Nc1nncs1 | -5.4% |
| O=C(O)Cn1cc(C(=O)c2cccs2)c2ccccc21 | -14% |
| CCN(CC)c1ccc(NC(=O)c2cc(OC)cc(OC)c2)c(C)c1 | 53.5% (active) |
| CC(C)NC(=O)Cn1c(SCC(=O)N2CCCc3ccccc32)nc2ccccc21 | -5.8% |
| Cc1cccc(CN2CCN(C(=O)c3ccccc3F)CC2)c1 | 5.3% |
| Cc1nc2c(c(=O)n1CCC1=CCCCC1)c1nc3ccccc3nc1n2/N=C/c1ccco1 | 63.7% (active) |
| Fc1ccccc1CSc1ncnc2c1oc1ccccc12 | 5.1% |
| Cc1ccc(NC(=O)CSc2nnc(Cn3c(=O)sc4ccccc43)n2C)cc1Cl | -0.9% |
| Cc1cc(C)c2c(CN3CCN(C)CC3)cc(=O)oc2c1 | -8.5% |
| C=C(C)COc1ccc(-c2nc(N)ncc2-c2ccc(OC)cc2)c(O)c1 | 70.7% (active) |
| CCN(CC)C(=O)CSc1nnc(-c2ccccc2)n1N | -1.9% |
| Cc1ccc2[nH]c(=O)c(CN(CCc3ccccc3)C(=O)N3CCOCC3)cc2c1 | 5.9% |
| N#Cc1nc(-c2ccc(OCc3ccc(Cl)cc3)cc2)oc1NCCCn1ccnc1 | -0.4% |
| CC1CCN(S(=O)(=O)c2ccc3[nH]c(=O)c(=O)[nH]c3c2)CC1 | -9% |
| CCNc1nc(NC(C)C)nc(N(C#N)Cc2ccccc2)n1 | 6.3% |
| CC(C)(C)n1nnnc1C(c1cccs1)N(Cc1ccccc1)Cc1ccco1 (centres undefined) | -4.3% |
| O=C(O)COc1ccc(C(=O)Cc2ccc3c(c2)OCCCO3)c(O)c1 | -8.7% |
| COc1ccccc1S(=O)Cc1ccc(C(=O)NC2CCCC2)o1 (centres undefined) | -13.2% |
| CCCCN1C(=O)C(O)(CC(=O)c2c(C)n[nH]c2C)c2cc(Br)ccc21 (centres undefined) | 7.7% |
